This is an account of results in PubChem BioAssay (EPA / NIEHS).

Results filed as inconclusive are left out. Active and inactive are the calls of the source. Rule for the calls, unless noted: active = hit-call score of the fitted dose curve at least 0.9, where 1 is the maximum; inactive = score below 0.9.

As a reminder, the AC50 is the concentration giving half of the maximal activity seen.

A short description of assay [1]: ACEA_ER_80hr: ACEA Biosciences xCELLigence Real-Time Cell Analysis on Estrogen Receptor Agonism for Proliferation (AID 2282667; active = hit-call score of the fitted dose curve at least 0.9, where 1 is the maximum). The settings on record: T47D proliferation, impedance (xCELLigence), 80 h. The method in brief: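 Impedance readout (RT-CES) of T47D proliferation at 80 h post-dose; gain of signal vs DMSO baseline. Compounds: 8 conc, 1:4 serial, top 100 uM final, ≤0.5% DMSO; biological duplicate.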

Assay [2] is described as follows: ATG_CRE_CIS: Attagene CIS-FACTORIAL HepG2 Assay for human cAMP Responsive Element (CRE) binding protein 3 (AID 2282926). The settings on record: HepG2 CRE cis-reporter, Attagene multiplexed mRNA; actives raise or lower the signal. The method in brief: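 Endogenous CRE-binding activity in HepG2 is reported through a cis-regulated transfected reporter. Following a day of exposure, mRNA levels are determined by reverse transcription PCR and fluorescent fragment analysis; fits run in both directions versus DMSO.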

Assay [3] deals with CCAAT/enhancer-binding protein beta (Homo sapiens) (UniProt P17676). Description: ATG_C_EBP_CIS: Attagene CIS-FACTORIAL HepG2 Assay for human CCAAT/Enhancer Binding Protein (C/EBP) beta (AID 2282927). The conditions noted are these: HepG2 Attagene cis-factorial transcription factor reporter; actives raise or lower the signal. Summed up: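 Changes in reporter mRNA, rather than exogenous chimeric receptor activity, reflect native C/EBP signalling in transfected HepG2 cells dosed for 24 h; transcripts are detected by RT-PCR and capillary electrophoresis.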

Assay [4] can be described thus: ATG_CMV_CIS: Attagene CIS-FACTORIAL HepG2 Assay for human CMV (Internal Marker) (AID 2282928).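 Note: endpoint acts as a background internal control marker rather than a target.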 The settings on record: HepG2 CMV promoter reporter, transcription factor profiling; actives raise or lower the signal. Summed up: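 After transient transfection of HepG2 with reporter transcription units driven by cis-regulatory promoters, cells receive test chemical for 24 h. Labeled reporter amplicons, digested with HpaI, are sized and quantified by capillary electrophoresis against DMSO.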

Assay [5] in a line: ATG_DR4_LXR_CIS: Attagene CIS-FACTORIAL HepG2 Assay for human Liver X Receptor (LXR), DR4 submotif (AID 2282929). The settings on record: HepG2 Attagene DR4 cis-reporter, mRNA transcription; actives raise or lower the signal. Summed up: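 The endpoint is DR4-element-driven reporter transcripts after 24 h chemical exposure of transfected HepG2 cells. These were measured via RT-PCR and capillary electrophoresis, and gain or loss of signal was fitted relative to DMSO controls.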

For assay [6], the target named is Aryl hydrocarbon receptor (Homo sapiens) (UniProt P35869). Description: ATG_Ahr_CIS: Attagene CIS-FACTORIAL HepG2 Assay for human Aryl Hydrocarbon Receptor (Ahr) (AID 2282930). The conditions noted are these: HepG2 AhR cis-factorial reporter transcription; actives raise or lower the signal. Summed up: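 HepG2, transient MRTU (cis) transfection, 24 h exposure. RNA → cDNA → PCR → 6-FAM primer extension → HpaI 2 h 37 C → CE. Fit: bidirectional, DMSO baseline.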

The nature of assay [7]: ATG_AP_1_CIS: Attagene CIS-FACTORIAL HepG2 Assay for human Activator Protein 1 (AP-1) (AID 2282931). The conditions noted are these: HepG2 Attagene cis-factorial AP-1 reporter mRNA; actives raise or lower the signal. Summed up: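 Readout is reporter transcript level from endogenous transcription factor activity, quantified by RT-PCR with fluorescent primer extension and capillary electrophoresis. Transiently transfected HepG2 cells, 24 h exposure. Curves fitted both directions versus DMSO.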

Assay [8] in a line: ATG_AP_2_CIS: Attagene CIS-FACTORIAL HepG2 Assay for human Activator Protein 2 (AP-2) (AID 2282932). The settings on record: HepG2 AP-2 cis-reporter, Attagene transcription factor profiling; actives raise or lower the signal. The method in brief: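 Step one: transient transfection of HepG2 with reporter transcription units. Step two: 24 h chemical exposure. Step three: RNA extraction, RT-PCR, labelled fragment analysis by capillary electrophoresis; DMSO serves as baseline.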

A short description of assay [9]: ATG_BRE_CIS: Attagene CIS-FACTORIAL HepG2 Assay for human Bone Morphogenetic Protein (BMP) Response Element (BRE) (AID 2282933). The conditions noted are these: HepG2 BMP response element reporter, Attagene transcription factor profiling; actives raise or lower the signal. The method in brief:
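HepG2 cells transiently transfected with multiplexed cis-element reporter units were dosed with chemical for 24 h. Reporter mRNA was measured by RT-PCR with fluorescent labelling, HpaI digestion and capillary electrophoresis; bidirectional fitting relative to DMSO.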

In assay [10] the target is Retinoic acid receptor alpha (Homo sapiens) (UniProt P10276). Description: ATG_DR5_RAR_CIS: Attagene CIS-FACTORIAL HepG2 Assay for human Retinoic Acid Receptor Alpha (RARE), DR5 submotif (AID 2282934). The settings on record: HepG2 Attagene cis-factorial RARE DR5 reporter, mRNA; actives raise or lower the signal. The method in brief: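 HepG2, transient cis-reporter transfection, 24 h exposure. mRNA readout: RT-PCR, FAM label, HpaI cut, capillary electrophoresis. DMSO baseline, gain/loss fitting.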

Assay [11] has as its target Transcription factor E2F1 (Homo sapiens) (UniProt Q01094). Description: ATG_E2F_CIS: Attagene CIS-FACTORIAL HepG2 Assay for human E2F Transcription Factor 1 (AID 2282935). The settings on record: HepG2 Attagene cis-reporter, E2F reporter RNA transcripts; actives raise or lower the signal. The method in brief:
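Total RNA from 24 h-treated, reporter-transfected HepG2 cells undergoes DNase I treatment, oligo(dT) reverse transcription, PCR and 6-FAM primer extension before capillary electrophoresis.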

The nature of assay [12]: ATG_E_Box_CIS: Attagene CIS-FACTORIAL HepG2 Assay for human Enhancer Box (E-box) (AID 2282936). The conditions noted are these: HepG2 E-box cis-reporter transcription, actives raise or lower the signal. The method in brief: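 DMSO served as negative control and baseline for bidirectional fitting. Human hepatoma HepG2 cells, transiently transfected with cis-reporter constructs, were dosed 24 h; reporter mRNA read by RT-PCR and capillary electrophoresis.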

A short description of assay [13]: ATG_M_61_CIS: Attagene CIS-FACTORIAL HepG2 Assay for M61 Transcription Factor (Internal Marker) (AID 2282937). The settings on record: HepG2 Attagene CIS-FACTORIAL M61 internal marker reporter; actives raise or lower the signal. The method in brief:
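Readout is reporter mRNA by RT-PCR, fluorescent primer extension and capillary electrophoresis, with gain or loss fitted relative to DMSO. Transfected HepG2 cells carrying endogenous-TF-driven cis reporters were exposed to chemicals for 24 hours.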

Assay [14] can be described thus: ATG_EGR_CIS: Attagene CIS-FACTORIAL HepG2 Assay for human Early Growth Response 1 (EGR1) (AID 2282938). The conditions noted are these: HepG2 Attagene CIS-FACTORIAL EGR reporter mRNA; actives raise or lower the signal. Summed up:
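After 24 h compound exposure, RNA from reporter-transfected HepG2 cells was reverse-transcribed, PCR-amplified, fluorescently labelled and resolved by capillary electrophoresis. EGR1 reporter transcript changes, up or down, were fitted against DMSO, reflecting endogenous transcription-factor activity.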

Assay [15] is described as follows: ATG_M_19_CIS: Attagene CIS-FACTORIAL HepG2 Assay for M19 Transcription Factor (Internal Marker) (AID 2282939). The conditions noted are these: HepG2 Attagene CIS-FACTORIAL M19 internal marker reporter; actives raise or lower the signal. Summed up: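 HepG2 cells transiently transfected with cis-regulated multiple reporter transcription units were dosed for 24 h; reporter mRNA was quantified by RT-PCR, 6-FAM primer-extension labelling, HpaI digestion and capillary electrophoresis, with bidirectional fitting against DMSO baseline.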

The nature of assay [16]: ATG_ERE_CIS: Attagene CIS-FACTORIAL HepG2 Assay for Estrogen Response Element (ERE) (AID 2282940). The settings on record: HepG2 ERE cis-reporter, Attagene RNA transcript; actives raise or lower the signal. Summed up:
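HepG2 cells transiently transfected with cis-promoter-driven multiplexed reporter transcription units report endogenous TF activity. After 24 h compound exposure, reporter mRNA is quantified by RT-PCR with capillary electrophoresis fluorescence; bidirectional fitting versus DMSO baseline.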

Assay [17] is described as follows: ATG_Ets_CIS: Attagene CIS-FACTORIAL HepG2 Assay for human Erythroblast Transformation Specific (ETS) (AID 2282941). The conditions noted are these: HepG2 ETS cis-reporter transcription, actives raise or lower the signal. The method in brief: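 Human HepG2 hepatoma cells were transiently transfected with promoter-driven reporter constructs and treated for 24 hours. Reporter transcripts were quantified by RT-PCR with fluorescent primer extension; bidirectional curve fitting used DMSO as reference.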

Assay [18] addresses Hepatocyte nuclear factor 3-beta (Homo sapiens) (UniProt Q9Y261). Description: ATG_FoxA2_CIS: Attagene CIS-FACTORIAL HepG2 Assay for human Forkhead box A2 (FOXA2) (AID 2282942). The conditions noted are these: HepG2 cis-reporter transcription factor activity, 24 h; actives raise or lower the signal. Summed up:
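Endogenous transcription factor activity is captured via cis-element-driven reporter transcripts in transfected HepG2. Total RNA taken at 24 h post-dosing; labelled RT-PCR products resolved by capillary electrophoresis. Gain or loss fitted versus DMSO.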

Assay [19] is described as follows: ATG_FoxO_CIS: Attagene CIS-FACTORIAL HepG2 Assay for human Forkhead box O (FoxO) (AID 2282943). The conditions noted are these: HepG2 Attagene cis-reporter, FoxO element, mRNA; actives raise or lower the signal. The method in brief:
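Human hepatoma HepG2 cells carry transiently introduced reporter transcription units controlled by cis promoter elements. Chemical treatment lasted 24 h, and mRNA signal was compared with DMSO.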

The nature of assay [20]: ATG_GATA_CIS: Attagene CIS-FACTORIAL HepG2 Assay for human GATA Binding Protein (AID 2282944). The settings on record: HepG2 GATA cis-element reporter, Attagene multiplex mRNA; actives raise or lower the signal. Summed up: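 HepG2 cells transiently transfected with multiplexed cis-element reporter units reflecting endogenous transcription factor activity; reporter mRNA measured after 24 h dosing by RT-PCR, 6-FAM labeling, HpaI digestion and capillary electrophoresis. Bidirectional fitting versus DMSO baseline.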

Chain of Transcription factor E2F1 (Homo sapiens) (Q01094 whole entry, looked up): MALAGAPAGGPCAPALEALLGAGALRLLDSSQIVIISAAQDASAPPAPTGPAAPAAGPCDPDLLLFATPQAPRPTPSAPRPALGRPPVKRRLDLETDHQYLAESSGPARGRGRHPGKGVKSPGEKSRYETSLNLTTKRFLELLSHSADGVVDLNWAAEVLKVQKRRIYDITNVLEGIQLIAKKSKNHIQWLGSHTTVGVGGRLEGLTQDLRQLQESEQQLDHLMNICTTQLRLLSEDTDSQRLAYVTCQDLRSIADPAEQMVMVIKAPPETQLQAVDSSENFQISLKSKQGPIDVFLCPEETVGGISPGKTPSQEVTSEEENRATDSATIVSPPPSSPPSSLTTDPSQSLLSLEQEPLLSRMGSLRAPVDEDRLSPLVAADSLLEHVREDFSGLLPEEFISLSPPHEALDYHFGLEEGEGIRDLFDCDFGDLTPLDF
Chain of CCAAT/enhancer-binding protein beta (Homo sapiens) (P17676 whole entry, looked up): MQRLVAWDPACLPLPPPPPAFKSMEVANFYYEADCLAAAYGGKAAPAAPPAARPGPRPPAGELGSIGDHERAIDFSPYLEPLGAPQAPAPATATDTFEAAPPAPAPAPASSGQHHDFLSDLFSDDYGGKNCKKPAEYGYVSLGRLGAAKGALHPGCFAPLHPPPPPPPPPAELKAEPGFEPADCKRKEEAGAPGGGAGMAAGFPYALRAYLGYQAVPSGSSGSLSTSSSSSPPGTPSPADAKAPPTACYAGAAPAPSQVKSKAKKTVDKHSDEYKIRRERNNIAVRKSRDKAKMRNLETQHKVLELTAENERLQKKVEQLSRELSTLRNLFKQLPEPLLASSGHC
Chain of Retinoic acid receptor alpha (Homo sapiens) (P10276 whole entry, looked up): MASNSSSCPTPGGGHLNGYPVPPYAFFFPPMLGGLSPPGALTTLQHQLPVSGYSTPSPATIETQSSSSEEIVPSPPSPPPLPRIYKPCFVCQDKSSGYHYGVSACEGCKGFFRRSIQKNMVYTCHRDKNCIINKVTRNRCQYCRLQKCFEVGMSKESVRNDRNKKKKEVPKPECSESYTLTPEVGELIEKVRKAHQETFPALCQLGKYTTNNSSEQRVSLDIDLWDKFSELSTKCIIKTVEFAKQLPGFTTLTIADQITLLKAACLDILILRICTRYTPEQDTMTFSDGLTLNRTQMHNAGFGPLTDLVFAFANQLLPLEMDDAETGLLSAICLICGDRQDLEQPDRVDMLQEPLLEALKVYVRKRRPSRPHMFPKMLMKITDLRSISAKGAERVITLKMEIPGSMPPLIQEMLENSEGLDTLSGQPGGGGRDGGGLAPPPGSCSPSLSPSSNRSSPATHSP
Chain of Hepatocyte nuclear factor 3-beta (Homo sapiens) (Q9Y261 whole entry, looked up): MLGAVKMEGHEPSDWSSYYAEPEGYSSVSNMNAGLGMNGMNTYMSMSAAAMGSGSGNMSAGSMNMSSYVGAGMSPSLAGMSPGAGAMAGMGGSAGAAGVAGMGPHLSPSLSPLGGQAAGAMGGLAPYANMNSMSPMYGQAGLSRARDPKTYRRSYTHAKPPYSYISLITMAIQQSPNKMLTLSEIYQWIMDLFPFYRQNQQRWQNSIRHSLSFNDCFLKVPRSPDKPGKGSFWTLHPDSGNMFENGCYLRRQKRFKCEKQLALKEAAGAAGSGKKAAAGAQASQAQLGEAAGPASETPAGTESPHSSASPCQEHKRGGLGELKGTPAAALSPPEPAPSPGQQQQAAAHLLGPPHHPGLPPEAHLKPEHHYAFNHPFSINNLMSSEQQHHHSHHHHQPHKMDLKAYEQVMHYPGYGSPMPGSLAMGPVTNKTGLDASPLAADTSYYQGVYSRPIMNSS
Chain of Aryl hydrocarbon receptor (Homo sapiens) (P35869 whole entry, looked up): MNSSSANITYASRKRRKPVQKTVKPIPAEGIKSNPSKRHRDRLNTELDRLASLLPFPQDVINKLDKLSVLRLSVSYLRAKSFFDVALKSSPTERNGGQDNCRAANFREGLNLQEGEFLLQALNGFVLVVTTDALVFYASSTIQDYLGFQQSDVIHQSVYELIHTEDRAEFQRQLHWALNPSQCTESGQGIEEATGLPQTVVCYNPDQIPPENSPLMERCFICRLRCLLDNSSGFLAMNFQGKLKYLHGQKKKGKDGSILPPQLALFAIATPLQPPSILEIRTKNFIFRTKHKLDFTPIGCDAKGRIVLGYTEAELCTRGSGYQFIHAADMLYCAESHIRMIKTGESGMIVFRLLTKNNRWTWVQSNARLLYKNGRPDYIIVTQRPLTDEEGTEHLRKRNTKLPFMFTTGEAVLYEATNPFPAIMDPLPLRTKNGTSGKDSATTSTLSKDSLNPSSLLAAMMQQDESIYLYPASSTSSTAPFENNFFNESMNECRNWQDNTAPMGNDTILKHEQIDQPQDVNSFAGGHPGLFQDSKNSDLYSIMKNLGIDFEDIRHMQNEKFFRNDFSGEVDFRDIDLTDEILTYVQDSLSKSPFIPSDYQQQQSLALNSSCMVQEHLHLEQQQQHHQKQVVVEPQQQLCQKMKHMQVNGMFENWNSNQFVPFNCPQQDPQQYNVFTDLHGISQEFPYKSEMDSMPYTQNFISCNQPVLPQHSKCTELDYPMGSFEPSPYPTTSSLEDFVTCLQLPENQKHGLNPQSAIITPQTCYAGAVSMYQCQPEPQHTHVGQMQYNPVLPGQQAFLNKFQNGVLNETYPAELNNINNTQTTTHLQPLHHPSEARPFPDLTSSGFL

`CCOC(=O)CC(=O)C(F)(F)C(F)(F)F`: the AC50 in assay [1] is 9.87 µM (active). Further, the molecule was called inactive in assay [2], in assay [3], in assay [4], in [5], in [6] and in [7]. Also, the molecule was classed as inactive in [8], in [9], in assay [10], in assay [11], in [12] and in [13]. The molecule was called inactive in assay [14], in assay [15], in [16], in assay [17], in assay [18] and in assay [19]. Further, the outcome in assay [20] was inactive.
As to `Cc1cccc(C)n1`, the molecule was called inactive in assay [1], in assay [2], in assay [3], in assay [4], in [5] and in [6]. For the same molecule, the outcome in assay [7], in assay [8], in [9], in assay [10], in assay [11] and in assay [12] was inactive. In addition, the outcome in [13], in [14], in assay [15], in assay [16], in assay [17] and in assay [18] was inactive. Moreover, the molecule was called inactive in assay [19] and in assay [20].
As for `NS(=O)(=O)C(F)(F)C(F)(F)C(F)(F)C(F)(F)C(F)(F)C(F)(F)F`, the outcome in assay [1], in assay [2], in [3], in assay [4], in [5] and in assay [6] was inactive. Further, the outcome in assay [7], in assay [8], in [9], in [10], in assay [11] and in assay [12] was inactive. Moreover, the outcome in assay [13], in assay [14], in assay [15], in [17], in assay [18] and in assay [19] was inactive. Moreover, the outcome in assay [20] was inactive. In assay [16], the AC50 was 41.4 µM (active).
With `C#CC(O)CCC` (stereo not drawn), the call in assay [1], in assay [2], in [3], in assay [4], in assay [6] and in assay [7] was inactive. Besides, the result in assay [8], in assay [9], in [10], in [11], in assay [12] and in assay [13] was inactive. For the same molecule, the molecule was called inactive in assay [14], in [15], in assay [16], in [17], in [18] and in assay [19]. In assay [20], the molecule was classed as inactive.
As to `NC(=O)C(F)(F)C(F)(F)C(F)(F)C(F)(F)C(N)=O`, the molecule was classed as inactive in [1], in assay [2], in [3], in assay [4], in assay [5] and in [6]. In addition, the molecule was classed as inactive in assay [7], in assay [8], in [9], in assay [10], in assay [11] and in [12]. Also, the molecule was classed as inactive in [13], in assay [14], in assay [15], in assay [16], in assay [17] and in assay [18]. Moreover, the molecule was called inactive in assay [19] and in assay [20].
Consider `CCN(CC)c1ccc(C=O)cc1`, for which the AC50 is 0.0998 µM (active) in assay [1], 25.8 µM (active) in [15] and 26 µM (active) in [17]. Also, the molecule was called inactive in [2], in assay [3], in assay [4], in assay [6], in assay [7] and in assay [8]. Besides, the outcome in assay [9], in assay [10], in assay [11], in assay [12], in assay [13] and in assay [14] was inactive. Besides, the call in assay [16], in assay [18], in assay [19] and in assay [20] was inactive.
Turning to `O=C1c2ccccc2C(=O)c2c(Cl)cccc21`, the molecule was classed as inactive in assay [1], in assay [2], in assay [3], in assay [4], in assay [5] and in [6]. For the same molecule, the molecule was classed as inactive in assay [7], in assay [8], in [9], in [10], in assay [11] and in assay [12]. Also, the outcome in assay [13], in assay [14], in [15], in assay [16], in assay [17] and in [18] was inactive. In addition, the result in assay [19] and in assay [20] was inactive.
